Inconclusive results are not listed. Values without a mark were called inactive. Active and inactive are the calls of the source. Calls follow the shape of the dose curve; as a rule, active = well fitted inhibition curve with a large enough effect; inconclusive = small, poorly fitted or top-dose-only effect; inactive = flat fitted curve, though single readings scatter.
Legend:
[1] = system: HEK293; test: Cytotoxic Profiling of Annotated Libraries Using Quantitative High-Throughput Screening (AID 1296008); settings: Five cell lines viability, CellTiter-Glo ATP luminescence, 48-72 h; max response: hits give low values; as to max response: % is scaled to controls: 0 for no effect and ±100 for the full control effect
Method in brief: (§1)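 Compounds were pin-transferred onto cells and incubated 48 or 72 hr at 37 degree Celsius, 95% humidity. CellTiter-Glo was added, plates sat 10 min at room temperature, then ATP-coupled luminescence was imaged as the viability read-out.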

[2] = system: KB-3-1; test: as above; settings: Five cell lines viability, CellTiter-Glo ATP luminescence, 48-72 h; max response: hits give low values
Method in brief: as §1

[3] = system: PC49; test: qHTS profiling for inhibitors of Plasmodium falciparum proliferation (AID 504749); settings: P. falciparum in erythrocytes, SYBR Green DNA, 72 h
Method in brief: (§2)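 Fluorescence of SYBR Green-bound parasite DNA, read at 485/535 nm, served as the growth measure. Infected erythrocytes were cultured with compound 72 h; artemisinin (0.29 uM) and DMSO wells defined the normalization range.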

[4] = system: SC27B; test: as above; settings: P. falciparum in erythrocytes, SYBR Green DNA, 72 h
Method in brief: as §2

[5] = system: TAB109; test: as above; settings: P. falciparum in erythrocytes, SYBR Green DNA, 72 h
Method in brief: as §2

[6] = system: TAB113; test: as above; settings: P. falciparum in erythrocytes, SYBR Green DNA, 72 h
Method in brief: as §2

[7] = system: TAB165; test: as above; settings: P. falciparum in erythrocytes, SYBR Green DNA, 72 h
Method in brief: as §2

[8] = system: W2; test: as above; settings: P. falciparum in erythrocytes, SYBR Green DNA, 72 h
Method in brief: as §2
Also: nearly all actives have a fitted effect of over 60% in size.
Potency is read from the fitted curve at half-maximal effect.

With `Cc1nc(Nc2n[nH]c3c2CN(C(=O)NC(CN(C)C)c2ccccc2)C3(C)C)c2sccc2n1` (stereo not given) the Potency [1] was 0.0146 µM (active) and the Potency [2] was 1.84 µM (active).

`Oc1ccc(CNc2ccccc2F)c2cccnc12` was tested, and the Potency [1] was 18.4 µM (active) and the Potency [2] was 5.8 µM (active).

With `COc1cc(O)c2c(c1)C1=CC(O)C(O)CC1(C)OC2=O` (stereo not given) the max response [1] was -5.55% and the outcome [2] was “inactive”.

In the case of `Cc1ncc(CCCN(C)C)cc1Nc1ncc2c(n1)-c1ccc(C(F)(F)F)cc1NC(=S)C2`, the max response [1] is reported as -92.5% and the Potency [2] is reported as 0.0046 µM (active).

With `O=c1[nH]ccc2cc(OC3CCNCC3)ccc12` the max response [1] was -16.8% and the outcome [2] was “inactive”.

`Cc1cc(Nc2ccc(NC(=O)c3ccc(Nc4ccnc5ccccc45)cc3)cc2)nc(N)n1` was tested, and the Potency [1] was 3.26 µM (active) and the Potency [2] was 4.61 µM (active).

In the case of `Cc1cccc(C)c1OCc1cc(C(=O)N2CCC(c3ccncc3)CC2)no1`, the Potency [1] is reported as 6.51 µM (active) and the Potency [2] is reported as 8.2 µM (active).

For `O=C(O)/C=C/c1ccc(-c2ccc(O)c(C34CC5CC(CC(C5)C3)C4)c2)cc1`, the Potency [1] was 0.731 µM (active) and the Potency [2] was 2.06 µM (active).

In the case of `C[C@@]1(O)[C@H](O)[C@@H](CO)O[C@H]1n1ccc(N)nc1=O`, the outcome [1] is reported as “inactive” and the outcome [2] is reported as “inactive”.

For `N#Cc1c(Oc2ccc(F)c(NC(=O)Cc3cccc(C(F)(F)F)c3)c2)ccc2nc(NC(=O)C3CC3)sc12`, the Potency [2] was 16.4 µM (active).

For `O=C(Nc1ccc(S(=O)(=O)C(F)(F)F)cc1)C1=CCN(c2ncccc2C(F)(F)F)CC1`, the Potency [1] was 8.2 µM (active) and the Potency [2] was 23.1 µM (active).

For `O=C(Nc1ccc(-c2ccncc2)cc1)N[C@H](CO)c1ccccc1`, the max response [1] was -14.1% and the outcome [2] was “inactive”.

With `C[C@@H]1O[C@@H](O[C@H]2[C@H](O[C@H]3CC[C@@]4(C)C(CC[C@]5(C)C4C=C[C@]46OC[C@@]7(CCC(C)(C)C[C@H]74)[C@@H](O)C[C@]65C)[C@]3(C)CO)O[C@H](CO)[C@@H](O)[C@@H]2O[C@@H]2O[C@H](CO)[C@@H](O[C@@H]3O[C@@H](C)[C@H](O)[C@@H](O)[C@H]3O)[C@H](O)[C@H]2O)[C@H](O)[C@H](O)[C@H]1O` (stereo not given in full) the Potency [1] was 3.9 µM (active) and the max response [2] was -30.1%.

For `CNC(=O)c1ccccc1Nc1nc(Nc2ccc3c(c2OC)CCC[C@@H](N2CCN(CCO)CC2)C3)ncc1Cl`, the Potency [1] was 5.8 µM (active) and the Potency [2] was 13 µM (active).

In the case of `CCN(CC)c1ccc2c(O)c(C=Nc3ccc(CC(=O)O)c(-c4c5c(nc6ccccc46)CCC(C(=O)NN)C5)c3)c(=O)oc2c1` (stereo not given), the Potency [1] is reported as 11.6 µM (active) and the Potency [2] is reported as 5.8 µM (active).

In the case of `CCS(=O)(=O)N1CCN(c2ccc(Nc3ncc(C(N)=O)c(NC4CC4)n3)cc2)CC1`, the Potency [1] is reported as 7.31 µM (active) and the Potency [2] is reported as 5.17 µM (active).

In the case of `C/C=C/c1ccc(O[C@@H]2O[C@H](CO)[C@@H](O)[C@H](O)[C@H]2O)c(OC)c1`, the Potency [1] is reported as 11.4 µM (active) and the max response [2] is reported as -6.82%.

For `C[C@H]1C(=O)N2c3ccccc3[C@@]3(O)C[C@@H]4C(=O)N[C@](C)(c5nc6ccccc6c(=O)n54)N1[C@@H]23`, the max response [1] was -0.775% and the outcome [2] was “inactive”.

With `C=C1C(=O)O[C@@H]2[C@H]1CCC(C)=C1CCC(=O)O[C@]12C` the Potency [1] was 14.6 µM (active) and the max response [2] was -23.5%.

`CC(=O)O[C@H]1C(=O)[C@@]2(C)[C@H]([C@H](OC(=O)c3ccccc3)[C@]3(O)C[C@H](OC(=O)[C@H](O)[C@@H](NC(=O)c4ccccc4)c4ccccc4)C(C)=C1C3(C)C)[C@]1(OC(C)=O)CO[C@@H]1C[C@@H]2O` was tested, and the Potency [3] was 2 µM (active), the Potency [4] was 1.26 µM (active) and the Potency [5] was 0.355 µM (active). The Potency [6] was 1.26 µM (active), the Potency [7] was 0.282 µM (active) and the Potency [8] was 0.169 µM (active). The Potency [1] was 0.0055 µM (active) and the Potency [2] was 0.0098 µM (active).

With `C[C@@H]1C[C@H]2O[C@@H]2/C=C\C=C\C(=O)Cc2c(Cl)c(O)cc(O)c2C(=O)O1` the Potency [1] was 0.0873 µM (active) and the Potency [2] was 1.1 µM (active).

For `Cc1cccc2c1NC(=O)C2(c1ccc(O)cc1)c1ccc(O)cc1`, the max response [1] was -20.9% and the max response [2] was -4.45%.

With `CC(=O)NC[C@H]1CN(c2ccc(N3CCN(C(=O)CO)CC3)c(F)c2)C(=O)O1` the Potency [1] was 13 µM (active) and the max response [2] was -17.1%.

In the case of `Cc1ccc(NC(=O)Nc2cc(C(F)(F)F)ccc2F)cc1Nc1ccc2c(c1)NC(=O)/C2=C\c1ccc[nH]1`, the Potency [1] is reported as 11.6 µM (active) and the Potency [2] is reported as 20.6 µM (active).

`CNC12CC3C[C@@](C)(C1)C[C@](C)(C3)C2` was tested, and the max response [1] was -16.8% and the outcome [2] was “inactive”.
